SMILES strings stand for the structures. About 6,500 (11%) of roughly 59,000 compounds were called active. Inconclusive results (about 15%) are left out. No stated cut-off is given here; in the data, active means max dye-equivalent concentration above about 10 nM; inconclusive means mostly about 1.1 nM to 9.6 nM; inactive means weaker than that. The full list was thinned out, with actives kept by preference.

This assay in a line: qHTS Assay for Spectroscopic Profiling in A350 Spectral Region. Conditions: Compound autofluorescence, 340/450 nm, Alexa 350 dye-equivalents; hits give high values.
On to `Cc1ccc(C(=O)NC2CCN(C(=O)N3CCOCC3)CC2)cc1`, for which the max dye-equivalent concentration result was “inactive”.

Take `CCOc1ccc2nc(NCCNS(=O)(=O)c3ccccc3)c(C#N)cc2c1`: the max dye-equivalent concentration is 86 nM (active).

Turning to `FC(F)(F)c1cccc(Nc2ncnc3ccccc23)c1`, the max dye-equivalent concentration result was “inactive”. With `CCN1CCCC1CNc1ncnc2c1[nH]c1ccc(F)cc12` (stereo unspecified) the figure was 14 nM (active); with `Fc1ccc2[nH]c3c(N4CCSCC4)ncnc3c2c1`, 13 nM (active); with `C=CCNc1nnc(SCC(=O)N2CCCCC2)c2ccccc12`, 15 nM (active). Regarding `C=CCn1c(C2CC(=O)N(c3ccc(C)cc3)C2)nc2ccccc21` (stereo unspecified), the max dye-equivalent concentration result was “inactive”.

On to `Cc1csc(NC(=O)C2CCCN2C(=O)OCC(C)C)n1` (stereo unspecified), for which the max dye-equivalent concentration result was “inactive”. Under `COCCn1c(=O)c(CCc2ccccc2)nc2cnc(N3CCNCC3)nc21` stands 60 nM (active). Under `CCN(CC)P(=O)(/C(Cl)=C\Nc1c(C)n(C)n(-c2ccccc2)c1=O)N(CC)CC` stands “inactive”; under `Cc1ccc(N2CCN(S(=O)(=O)N(C)C)CC2)cc1Cl`, “inactive”; under `O=c1[nH][nH]c(=O)c2cc(N3CCCC3)ccc12`, 47 nM (active). Under `O=C(c1ccncc1)N1CCC2(CCN(Cc3cc(C(F)(F)F)cc(C(F)(F)F)c3)CC2)CC1` stands “inactive”. As for `CCOC(=O)CN(C)Cc1c[nH]c2ccccc12`, the max dye-equivalent concentration entry was “inactive”. Under `C=CCN(c1ccc(C(N)=O)cc1)S(C)(=O)=O` stands “inactive”; under `C[C@@H]1CC[C@H]2[C@H](C)[C@H]3[C@H](C[C@H]4[C@@H]5CC=C6C[C@@H](O)CC[C@@]6(C)[C@@H]5C[C@@H](O)[C@]34C)N2C1`, “inactive”; under `CSc1nnc(-c2ccncc2)n1CCCN1CCCC1=O`, “inactive”. Under `CCOC(=O)CN(C(=O)CN1CCOCC1)c1ccc(Br)cc1` stands “inactive”; under `CC(=O)N1CCN(C(=O)c2cccc(S(=O)(=O)Nc3ccc(C)cc3)c2)CC1`, “inactive”; under `CCOC(=O)CSc1nnc(CNC(=O)c2cccs2)n1-c1ccccc1`, “inactive”. With `COC(=O)Cn1cc(C(=O)c2cccs2)c2ccccc21` the entry was “inactive”; with `COc1ccccc1N(C(=O)Cn1nnc2ccccc21)C(C(=O)NCc1ccco1)c1ccc(C)o1` (stereo unspecified), “inactive”; with `O=C(NCc1ccccn1)c1cnc2sccn2c1=O`, “inactive”.

With `CC(C)OC(=O)c1cc(NC(=O)C2C3CCC(O3)C2C(=O)O)cc(C(=O)OC(C)C)c1` (stereo unspecified), the max dye-equivalent concentration is 13 nM (active). As for `CC(=O)Nc1ccc(NC(=O)CN2CCCC(C)C2)c(Cl)c1` (stereo unspecified), the max dye-equivalent concentration entry was “inactive”. Under `CCc1cc2c(=O)c(-c3ccon3)c(N)oc2cc1OC` stands “inactive”; under `CCCc1nc(-c2ccccc2O)n(-c2ccccc2)n1`, “inactive”. In the case of `CSCC[C@H](NC(=O)NCc1cccs1)C(=O)O`, the max dye-equivalent concentration entry is “inactive”. For the compound `CCOC(=O)Cc1csc(NC(=O)C(C)(C)C)n1`, the max dye-equivalent concentration entry was “inactive”. Under `CS(=O)(=O)Nc1cccc(-c2cncnc2Nc2ccccc2)c1` stands “inactive”; under `CCn1c(SCC(=O)Nc2nccs2)nnc1-c1ccncc1`, “inactive”. For the compound `CCn1c(CNc2ccc(OC)cc2)nnc1SCC(=O)c1ccc(OC)cc1`, the max dye-equivalent concentration result was “inactive”. On to `O=C(c1ccc([N+](=O)[O-])cc1)[C@@H](Br)[C@@H](Br)c1ccnc2ccccc12`, for which the max dye-equivalent concentration entry was “inactive”. As to `O=C(CC1NCCNC1=O)Nc1ccc(Oc2ccccc2)cc1` (stereo unspecified), the max dye-equivalent concentration entry was “inactive”. As for `COc1ccc(S(=O)(=O)N2CCCCC2)cc1Br`, the max dye-equivalent concentration result is “inactive”.

With `Cc1cc(C)c2c(n1)nn1c(N3CCOCC3)cc(C)nc21`, the max dye-equivalent concentration was 7500 nM (active). As to `CCCSc1nc2c(c(=O)[nH]c(=O)n2C)n1CCc1ccccc1`, the max dye-equivalent concentration result is “inactive”.

As to `CN(C)c1ccc(NC(=O)c2ccncc2)c2ccccc12`, the max dye-equivalent concentration entry is “inactive”. In the case of `Cn1c(=O)n(C)c2cc(C(=O)Nc3ccc4c(c3)OCO4)ccc21`, the max dye-equivalent concentration result was “inactive”. Under `CCCn1c(=NC(C)=O)c(C(=O)OCC)cc2c(=O)n3ccccc3nc21` stands 4900 nM (active); under `O=C(Nc1ccccc1)c1cccnc1Nc1ccccc1`, “inactive”; under `CCCCC(=O)Nc1ccc(C(=O)NCCCn2ccnc2)cc1`, “inactive”. With `OCCCN1c2ccccc2Nc2nnc(-c3ccccc3)cc21` the figure was 110 nM (active); with `CCc1nnc(NS(=O)(=O)c2ccc(NS(=O)(=O)c3ccccc3)cc2)s1`, “inactive”; with `Cc1cc(C)n(C(=O)c2ccc(S(=O)(=O)N3CCCC3)cc2)n1`, “inactive”. With `O=C(O)CN(Cc1ccco1)S(=O)(=O)c1ccc(F)cc1`, the max dye-equivalent concentration entry is “inactive”. For the compound `Cc1cc(C)nc(-n2nc(C)cc2NC(=O)c2ccc(Br)o2)n1`, the max dye-equivalent concentration entry is “inactive”.

Consider `O=C(Nc1c(-c2ccccc2)nc2c(Br)cc(Br)cn12)c1ccco1`, for which the max dye-equivalent concentration result is “inactive”. With `Cc1cc(C)c2[nH]c(=O)c(C(c3nnnn3Cc3ccc4c(c3)OCO4)N3CCCC3)cc2c1` (stereo unspecified) the entry was “inactive”; with `Clc1cccc(Cl)c1Cn1nnc(-c2cccs2)n1`, “inactive”; with `O=C(CSc1nnc(-c2c[nH]c3ccccc23)n1-c1ccc(F)cc1)NCc1ccco1`, “inactive”. Under `O=C(c1ccco1)N1CCC2(CC1)CN(c1ncccn1)C2` stands “inactive”; under `CCOC(=O)CSc1nnc(CNc2ccc(F)cc2)o1`, “inactive”. Consider `COc1cccc(Cn2c(=O)c(CCc3ccccc3)nc3cnc(N(C)C)nc32)c1`, for which the max dye-equivalent concentration was 31 nM (active). Under `CC(=O)N=c1ncn(CC(COC(C)=O)OC(C)=O)c2nc[nH]c12` (stereo unspecified) stands “inactive”; under `CNC(=O)CSc1nnnn1-c1ccc(C)cc1C`, “inactive”. As to `CCOC(=O)c1cc(-c2ccc(Cl)s2)nc2c1c(C)nn2C`, the max dye-equivalent concentration was 240 nM (active). Under `Cc1nc(C)c(C(=O)Nc2ccc(C)c(F)c2)o1` stands “inactive”; under `O=C1Nc2ccccc2C12Nc1ccccc1S2` (stereo unspecified), “inactive”. Under `COc1ccc(Cl)cc1S(=O)(=O)Nc1cccc(C(=O)O)c1` stands “inactive”. Under `COc1ccc(C(=O)N/N=C2/C(=O)c3c(C)cc(C)cc3CC2(C)C)cc1` stands “inactive”. For the compound `CC1CN(C2CCCCC2)c2nc3c(c(=O)n(C)c(=O)n3C)n2C1` (stereo unspecified), the max dye-equivalent concentration result is “inactive”.

For the compound `CCS(=O)(=O)N1CCCC(C(=O)NCCCN(C)Cc2ccccc2)C1` (stereo unspecified), the max dye-equivalent concentration result is “inactive”. For the compound `Cn1c(=O)n(C)c2cc(CNc3ccc(N4CCOCC4)c(C(=O)O)c3)ccc21`, the max dye-equivalent concentration was 22 nM (active).

Consider `CCOc1cccc(NC(=O)C2CCCN(S(=O)(=O)c3ccc(OC)cc3)C2)c1` (stereo unspecified), for which the max dye-equivalent concentration entry is “inactive”. For `CN(c1nc2ccccc2n2c(-c3ccco3)nnc12)S(=O)(=O)c1ccccc1`, the max dye-equivalent concentration was 39 nM (active). Take `CCNc1ncc2ncc(=O)n(Cc3cccc(OC)c3)c2n1`: the max dye-equivalent concentration was 16 nM (active). Under `Cc1ccc(C)c(S(=O)(=O)N2CC(=O)Nc3ccccc32)c1` stands “inactive”; under `C/C(Cl)=C\Cn1c(Nc2cccc(C)c2)nc2c1c(=O)n(C)c(=O)n2C`, “inactive”; under `CC(C(=O)Nc1ccccc1-c1ccccc1)N1CCOCC1` (stereo unspecified), “inactive”. Regarding `Cc1cc(Cl)ccc1N1C(=O)CC(SCCC(=O)O)C1=O` (stereo unspecified), the max dye-equivalent concentration entry was “inactive”.

With `COc1ccc(Cn2cccc(NC(=O)Nc3ccc(C#N)cc3)c2=O)cc1`, the max dye-equivalent concentration result was “inactive”. Regarding `N#Cc1cccc(-c2nc3cnc(N4CCNCC4)nc3n(C3CC3)c2=O)c1`, the max dye-equivalent concentration is 350 nM (active). Under `COc1cc(C2C(C#N)=C(N)Oc3n[nH]c(-c4ccccn4)c32)cc(OC)c1OC` (stereo unspecified) stands “inactive”; under `COC(=O)c1cccc(NC(=O)CN2CCC(NC(=O)c3cc(OC)c(OC)c(OC)c3)CC2)c1`, “inactive”. As to `COc1ccc(-c2ccc(-c3noc(-c4ccncc4)n3)c(OC)n2)cc1`, the max dye-equivalent concentration is 24 nM (active). Under `O=C(CSc1nnc(-c2cccs2)n1-c1ccccc1)N1CCN(C(=O)c2ccco2)CC1` stands “inactive”; under `Cc1ccc(NC(=O)N2CCC(C(=O)NCc3ccc(F)cc3)CC2)cc1`, “inactive”. Under `CCn1c(SCC(=O)NCC2CCCO2)nc2cc(S(=O)(=O)N3CCCCC3)ccc21` (stereo unspecified) stands “inactive”; under `O=C(CSC1=Nc2ccccc2C2=NC(c3ccccc3)C(=O)N12)NCC1CCCO1` (stereo unspecified), 590 nM (active); under `COC(=O)c1ccc(Oc2nc(Nc3ccc(F)cc3)nc(N3CCCC3)n2)cc1`, “inactive”. In the case of `O=C1CN(C(=O)COC(=O)C2CC(=O)N(Cc3ccco3)C2)c2ccccc2N1` (stereo unspecified), the max dye-equivalent concentration entry was “inactive”.

Take `O=C(NCCSc1ccccc1)c1ccco1`: the max dye-equivalent concentration result is “inactive”. For the compound `Cc1cc(C)c2cc(CN(Cc3cccs3)Cc3nnnn3CC3CCCO3)c(=O)[nH]c2c1` (stereo unspecified), the max dye-equivalent concentration result was “inactive”. Under `CN(C)/C=C/c1c(C#N)c(=O)ncn1Cc1ccccc1` stands “inactive”. Take `Cc1cccc(N2CCN(C(=O)C3CCN(S(=O)(=O)c4cnc[nH]4)CC3)CC2)c1C`: the max dye-equivalent concentration result is “inactive”. Under `CCOC(=O)N1CCC(NC(=O)CCc2cn(C)c3ccccc23)CC1` stands 470 nM (active); under `CCOc1ccc(C(C)C)cc1S(=O)(=O)n1nc(C)cc1C`, “inactive”; under `COC(=O)c1ccc(NC(=O)CSc2nnc(-c3ccncc3)n2C)cc1`, “inactive”. Under `COc1ccccc1N1CCN(C(=O)CN(Cc2ccc(Cl)cc2)S(C)(=O)=O)CC1` stands “inactive”; under `Cc1cc(C)c(C(=O)CN2C(=O)CCC2=O)cc1C`, “inactive”.

For `Cc1ccc(CN2C(=O)CCC2C(=O)NCCCN2CCCCC2C)cc1` (stereo unspecified), the max dye-equivalent concentration result is “inactive”. `CCOC(=O)c1[nH]c2ccc(C)cc2c1N=C(C)N(C)C`: the max dye-equivalent concentration was 29 nM (active). With `COCCCn1c(CCC(=O)O)ccc1-c1ccc(F)cc1`, the max dye-equivalent concentration is 1500 nM (active). Take `Cc1ccccc1CSc1nnc(-c2cccnc2)n1N`: the max dye-equivalent concentration entry is “inactive”.

Turning to `CC(=O)Oc1ccc2c(C)c(CC(C)O)c(=O)oc2c1` (stereo unspecified), the max dye-equivalent concentration is 21000 nM (active). Under `c1ccc(-c2cc(-c3nnc4sc(-c5ccccn5)nn34)[nH]n2)cc1` stands “inactive”. With `CC1CCCCC1NC(=O)CCS(=O)(=O)c1cccc2nonc12` (stereo unspecified) the entry was “inactive”; with `Cc1ccc(Cc2nc(-c3cccc(C)c3)no2)cc1`, “inactive”. With `COCC(C)NC(=O)c1ccc(Cl)c(Cl)c1` (stereo unspecified) the entry was “inactive”; with `COc1ccc(C(=O)CSc2nccc(=O)[nH]2)cc1`, “inactive”; with `CCOc1ccc(NC(=O)N2CCN(CC)CC2)cc1`, “inactive”.

In the case of `CC(=O)Oc1cccc(N2C(=O)CC(Nc3ccc(N4CCOCC4)cc3)C2=O)c1` (stereo unspecified), the max dye-equivalent concentration entry was “inactive”. With `CCC(c1nnnn1Cc1ccco1)N(CCc1ccccc1)Cc1cc2ccc(OC)cc2[nH]c1=O` (stereo unspecified) the entry was “inactive”; with `CCOC(=O)c1ccc(NC(=O)CSc2ncccn2)cc1`, “inactive”. With `N#Cc1c2c(c(-c3ccccc3)[nH]c1=O)CCCC2` the figure was 20 nM (active).

Source of the values: PubChem BioAssay AID590 (National Center for Advancing Translational Sciences (NCATS), 2007).
